The values below come from PubChem BioAssay (EPA / NIEHS).

As usually defined, the AC50 is the concentration at which the activity in the assay is half-maximal.

The structures appear in SMILES notation. Results filed as inconclusive are left out. Calls of active or inactive are those of the source. Rule for the calls: active = hit-call score of the fitted dose curve at least 0.9, where 1 is the maximum; inconclusive = response in the unintended direction; inactive = score below 0.9.

The experiment can be described thus: Tanguay_ZF_120hpf_JAW_legacy: (Legacy) Oregon State University Tanguay Lab 120 Hour Post-fertilization zebrafish Assay for Jaw Malformation (AID 2283638).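 For AC50: active means more embryos with jaw malformation than DMSO controls.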 How it is done:
Tanguay_ZF_120hpf_legacy is a whole embryo, multiplexed endpoint assay using zebrafish larvae exposed for 120 hours post fertilization on a 96-well plate.Tanguay_ZF_120hpf_JAW_legacy is one of one assay component(s) measured or calculated from the Tanguay_ZF_120hpf_legacy assay. It is designed to make measurements of zebrafish development as detected with brightfield microscopy of developing zebrafish embryos.Data from the assay component Tanguay_ZF_120hpf_JAW_legacy was analyzed into 1 assay endpoints. This assay endpoint, Tanguay_ZF_120hpf_JAW_legacy, was analyzed in the positive analysis fitting direction relative to DMSO as the negative control and baseline of activity. Using a type of morphology reporter, gain-of-signal activity can be used to understand changes in developmentals as they relate to the whole embryo. To generalize the intended target to other relatable targets, this assay endpoint is annotated to the zebrafish development intended target family, where the subfamily is embryonic jaw development.
Zebrafish husbandry: Tropical 5D wild-type adult zebrafish were housed in at an approximate density of 1000 per 100 gallon tank at the Sinnhuber Aquatic Research Laboratory, Oregon State University, Corvallis, OR. Each tank was kept at standard laboratory conditions of 28C on a 14-h light/10-h dark photoperiod in fish water consisting of reverse osmosis water supplemented with a commercially available salt (Instant Ocean). Spawning funnels were placed into the tanks the night prior, and embryos were collected and staged. To increase bioavailability, the chorion was enzymatically removed using pronase (63.6mg/ml, >/= 3.5U/mg, Sigma-Aldrich: P5147) at 4 hours post fertilization (hpf) using a custom automated dechorionator.Chemical exposures: Six hpf dechorionated embryos were placed 1 embryo per well in a 96-well plate prefilled with 90 ul of EM using automated embryo placement systems (AEPS). Ten microliters of each row of dilution plate 2 was added to 2 exposure plates. The final DMSO concentration used was 0.64% (vol/vol). Thirty-two embryos were also exposed to 5uM trimethyltin chloride (positive control). Plates were sealed to prevent evaporation and foil covered to reduce light exposure and kept in a 28C incubator. Embryos were statically exposed until 120 hpf. At 24 hpf, embryos were assessed for photomotor response using a custom photomotor response analysis tool (PRAT) and for developmental toxicity endpoints (MO24: mortality at 24 hpf, DP: developmental progression, SM: spontaneous movement, and NC: notochord distortion). At 120 hpf, locomotor activity was measured using Viewpoint Zebralab and assessed for 18 endpoints. Zebrafish acquisition and analysis program (ZAAP), a custom program designed to inventory, acquire, and manage zebrafish data, was used to collect developmental endpoints as either present or absent (i.e., binary responses were recorded). If mortality occurred for an embryo (at either 24 or 120 hpf), the non-mortality endpoints were not measured.
With `CCCCC(O)(Cn1cncn1)c1ccc(Cl)cc1Cl` (stereo not given), the call was inactive.
Same read-out and setting: in the case of `N#Cc1c[nH]cc1-c1cccc2c1OC(F)(F)O2` it was “inactive”; in that of `COP(=S)(OC)SCn1nnc2ccccc2c1=O`, “inactive”; in that of `CC1(C)CCC(=Cc2ccc(Cl)cc2)C1(O)Cn1cncn1` (stereo not given), “inactive”.
`COC(=O)N(C(=O)N1CO[C@@]2(C(=O)OC)Cc3cc(Cl)ccc3C2=N1)c1ccc(OC(F)(F)F)cc1`: the outcome was inactive.
On to `COC(=O)NC(=S)Nc1ccccc1NC(=S)NC(=O)OC`, for which the molecule was called inactive.
Same read-out and setting: as for `CCCN(CC)CC1COC2(CCC(C(C)(C)C)CC2)O1` (stereo not given), the entry is “inactive”.
As for `CNC(=O)Oc1cccc2ccccc12`, the molecule was called inactive.
Same read-out and setting: as for `CCSC(=O)N1CCCCCC1`, the entry is “inactive”; as for `Cc1nc(N(C)C)nc(OC(=O)N(C)C)c1C`, “inactive”.
Regarding `CC1(C)C(C(=O)OC(C#N)c2cccc(Oc3ccccc3)c2)C1(C)C` (stereo not given), the molecule was classed as inactive.
Still for that read-out and setting: as for `CCOP(=S)(OCC)Oc1nc(Cl)n(C(C)C)n1`, the entry is “inactive”.
On to `CC(C)N1C(=O)c2ccccc2NS1(=O)=O`, for which the call was inactive.
The same measure, in the same setting: in the case of `COP(=S)(OC)Oc1ccc([N+](=O)[O-])c(C)c1` it was “inactive”; in that of `COc1cc(Cl)c(OC)cc1Cl`, “inactive”.
For the molecule `CC(C)NC(=O)N1CC(=O)N(c2cc(Cl)cc(Cl)c2)C1=O`, the call was inactive.
Take `COc1cc(OC)nc(NC(=O)NS(=O)(=O)c2ncccc2OCC(F)(F)F)n1`: the outcome was inactive.
Take `O=c1n(Cl)c(=O)n(Cl)c(=O)n1Cl`: the result was inactive.
Take `CC(C)N1C(=O)N(c2ccccc2)CSC1=NC(C)(C)C`: the outcome was inactive.
Same read-out and setting: as for `CO/N=C(/C1=NOCCO1)c1ccccc1Oc1ncnc(Oc2ccccc2Cl)c1F`, the entry is “inactive”; as for `Nc1c(Cl)c(F)nc(OCC(=O)O)c1Cl`, “inactive”.
Still for that read-out and setting: as for `Cn1c(-c2ccccc2)cc(-c2ccccc2)[n+]1C`, the entry is “inactive”; as for `OC(c1ccc(Cl)cc1)(c1ccc(Cl)cc1)C(Cl)(Cl)Cl`, “inactive”.
Consider `CC1(C)C(C=C(Cl)Cl)C1C(=O)OC(C#N)c1cccc(Oc2ccccc2)c1` (stereo not given), for which the AC50 is 1.66 µM (active).
On to `CC(C)(C)C(=O)C(Oc1ccc(Cl)cc1)n1cncn1` (stereo not given), for which the molecule was classed as inactive.
On to `C=C(C)CN(CC)c1c([N+](=O)[O-])cc(C(F)(F)F)cc1[N+](=O)[O-]`, for which the outcome was inactive.
On the same count and under the same terms, in the case of `N#Cc1c(Cl)cccc1Cl` it was “inactive”; in that of `Cc1c(COC(=O)[C@@H]2[C@H](/C=C(\Cl)C(F)(F)F)C2(C)C)cccc1-c1ccccc1`, “inactive”; in that of `Nc1cnn(-c2ccccc2)c(=O)c1Cl`, “inactive”.
On the same count and under the same terms, as for `Nc1c(Cl)c(Cl)nc(C(=O)O)c1Cl`, the entry is “inactive”.
Same read-out and setting: as for `COP(=O)(OC)O/C(C)=C/C(=O)N(C)C`, the entry is “inactive”; as for `O=C(O)c1c(Cl)ccc2cc(Cl)cnc12`, “inactive”.
For the molecule `CSC(=O)c1c(C(F)F)nc(C(F)(F)F)c(C(=O)SC)c1CC(C)C`, the outcome was inactive.
Regarding `COCc1cnc(C2=NC(C)(C(C)C)C(=O)N2)c(C(=O)O)c1` (stereo not given), the outcome was inactive.
`CCCCOCN(C(=O)CCl)c1c(CC)cccc1CC`: the outcome was inactive.
The same measure, in the same setting: as for `CC(C)C1(C)N=C(c2ncccc2C(=O)O)NC1=O` (stereo not given), the entry is “inactive”; as for `N#CN=C1SCCN1Cc1ccc(Cl)nc1`, “inactive”; as for `C=CCOC(=O)C(C)(C)OC(=O)c1cc(-n2c(=O)cc(C(F)(F)F)n(C)c2=O)ccc1Cl`, “inactive”.
As to `CCCCC(C#N)(Cn1cncn1)c1ccc(Cl)cc1` (stereo not given), the AC50 was 48 µM (active).
For `CNC(=O)N(C)c1nnc(C(C)(C)C)s1`, the call was inactive.
